Results from publication PMC5540273 (PLoS ONE, 2017).

Experiments:
Conditions in all cases: concentration: 1 μM,replicates: in singlicate; n = 1
EPHA7 = tested on: EPHA7
EPHA8 = tested on: EPHA8
EPHB1 = tested on: EPHB1
EPHB2 = tested on: EPHB2
EPHB3 = tested on: EPHB3
EPHB4 = tested on: EPHB4
EPHB6 = tested on: EPHB6
ERBB2 = tested on: ERBB2
ERBB3 = tested on: ERBB3
ERBB4 = tested on: ERBB4
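Also: KINOMEscan kinase panel screen.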

SMILES	%Inh (EPHA7) [%]	%Inh (EPHA8) [%]	%Inh (EPHB1) [%]	%Inh (EPHB2) [%]	%Inh (EPHB3) [%]	%Inh (EPHB4) [%]	%Inh (EPHB6) [%]	%Inh (ERBB2) [%]	%Inh (ERBB3) [%]	%Inh (ERBB4) [%]
Nc1nccc(-c2ccc3c(N)n[nH]c3c2)n1 [GSK1034945]	6	13	30	19	16	6	2	6	0	25
N#Cc1cccc(C(=O)NC2CCN(c3ccnc(Nc4ccc(F)cc4)n3)C2)c1 (stereo not drawn) [GSK1379708]	0	0	9	0	13	5	0	9	0	10
Cc1ccc(CC(=O)N2CCc3cc(-c4cn(C)c5ncnc(N)c45)ccc32)cc1 [GSK2634758]	4	13	7	0	0	10	53	0	10	18
CC(C(=O)NC1CCN(c2ccnc(Nc3ccc(F)cc3)n2)C1)c1ccc(Cl)cc1 (stereo not drawn) [GSK1379713]	5	14	10	0	0	0	0	25	0	0
COc1cc2nccc(Nc3ccc(Oc4ccccc4)cc3)c2cc1OC.Cl [GI261656]	0	0	9	0	0	3	90.9	80	99.6	85
Cc1nnc(-c2ccc3occ(-c4ccc(S(C)=O)cc4)c3n2)o1 (stereo not drawn)	0	0	0	0	10	12	0	17	0	0
Cc1ccc(Nc2ccnc(Nc3ccc4c(c3)CS(=O)(=O)C4)n2)cc1O.Cl [GW579362]	44	85	78	25	0	16	91.7	17	34	69
COc1cccc(OC)c1C(=O)Nc1cccc(-c2nn3ccccc3c2-c2ccnc(Nc3cccc(F)c3)n2)c1 [GSK361065]	14	17	100	0	8	8	42	61	0	84
CS(=O)(=O)c1cccc(CNc2nc(Nc3ccc4c(c3)[C@@H]3C[C@@H]4CNC3=O)ncc2C(F)(F)F)c1	63	0	40	19	5	16	72	15	0	20
CN1CCN(CCNc2nc3cc(Oc4ccc(NC(=O)Nc5cc(C(F)(F)F)ccc5F)cc4)ccc3[nH]2)CC1.Cl.Cl [GW768504]	0	23	17	34	14	17	25	0	0	0
CNC(=O)c1ccccc1Nc1nc(Nc2cccc(CS(C)(=O)=O)c2)ncc1C.O=CO [GSK1520489]	96.6	96.2	99.9	88	9	91.6	92.8	92.1	3	98.2
CSc1nccc(-c2c(-c3ccc(F)cc3)ncn2CCCN2CCOCC2)n1.Cl [SB-217146]	0	0	11	0	0	0	0	7	0	0
Cn1ccc2ncnc(Oc3ccc(NC(=O)Nc4cncc(C(F)(F)F)c4)c(Cl)c3)c21	74	95.4	45	82	37	35	66	24	0	2
COc1cccc(CNC(=O)NC2CCN(c3ccnc(Nc4cc(OC)c(OC)c(OC)c4)n3)C2)c1 (stereo not drawn) [GSK1379765]	6	13	13	0	20	8	92.6	17	28	38
Cc1ccc2c(-c3ccnc(Nc4ccc(C(F)(F)F)cc4)n3)cnn2n1 [GW819776]	0	6	14	0	7	0	14	0	0	5
CC(=O)Nc1ccc(-c2cc3ncnc(SCC(=O)O)c3s2)cc1	0	0	0	10	22	23	84	6	8	3
C[C@@H](Oc1cc(-n2cnc3ccc(-c4ccncc4)cc32)sc1C(N)=O)c1ccccc1Cl [GSK483724]	14	23	26	0	9	10	0	14	0	41
c1ccc(Oc2ccc(Nc3ccnc4ccc(-c5ccccn5)cc34)cc2)cc1 [GW407034]	0	14	0	5	1	13	49	90.3	89	88
Cn1ccc2ncnc(Oc3ccc(NC(=O)Nc4cccc(C(F)(F)F)c4)c(F)c3)c21	93.8	98.8	80	90.6	74	81	97.6	10	24	2
COc1cc(Nc2nccc(N3CCC(NC(=O)c4cccc(C#N)c4)C3)n2)cc(OC)c1OC (stereo not drawn) [GSK1379751]	0	0	4	0	8	19	86	41	16	31
O=C(Nc1cccc(Oc2ccc3nccn3n2)c1)Nc1cccc(C(F)(F)F)c1	0	92.6	3	39	11	16	40	22	45	0
CCn1c(-c2nonc2N)nc2cncc(Br)c21 [SB-738004]	0	0	0	12	0	13	29	60	43	11

SMILES	%Inh (EPHA7) [%]	%Inh (EPHA8) [%]	%Inh (EPHB1) [%]	%Inh (EPHB2) [%]	%Inh (EPHB3) [%]	%Inh (EPHB4) [%]	%Inh (EPHB6) [%]	%Inh (ERBB2) [%]	%Inh (ERBB3) [%]	%Inh (ERBB4) [%]
COC(=O)c1cccc(NC(=O)NC2CCN(c3ccnc(Nc4cc(OC)c(OC)c(OC)c4)n3)C2)c1 (stereo not drawn) [GSK1379767]	4	7	10	0	8	20	86	51	31	0
COc1cc2c(Nc3ccc(NC(=O)c4ccccc4)cc3)ncnc2cc1OCCCN1CCOCC1 [GSK301329]	6	12	20	0	5	2	79	72	0	85
CC(C)c1nc(-c2cccc(NS(=O)(=O)c3ccccc3)c2)c(-c2ccnc(Nc3ccc4c(c3)CN(C)CC4)n2)s1 [GSK1649598]	13	80	34	0	0	11	98.5	86	97.7	98.8
CCn1c(-c2nonc2N)nc2cncc(CNC3CCNCC3)c21.Cl [SB-747651]	9	0	12	0	8	0	0	21	8	0
Cl.c1ccc(Oc2ccc(Nc3ccnc4cc(-c5ccc(CN6CCNCC6)o5)ccc34)cc2)nc1 [GW567142]	0	10	0	0	0	4	96.2	92	97	42
O=C(Nc1ccccc1)c1cccc(Oc2ccc3nccn3n2)c1	0	1	13	8	0	3	64	0	39	0
COC(=O)Nc1nc2cc(Oc3ccc(NC(=O)Nc4cc(C(F)(F)F)ccc4Cl)cc3)ccc2[nH]1.Cl [GW697465]	84	99.7	62	60	10	51	83	45	25	37
CC(C)S(=O)(=O)N1CCN(Cc2ccc3c(c2)nc(NC(=O)c2ccsc2)n3C[C@H](O)c2ccccc2)CC1 [GW635815]	10	19	35	16	15	14	0	0	0	0
CN(c1ccc2c(c1)nc(NCc1ccc(F)cc1)n2C)c1ccnc(Nc2ccc(CS(C)(=O)=O)cc2)n1.Cl [GW813244]	0	49	9	23	5	0	78	17	0	19
CS(=O)(=O)Nc1ccc(-c2ccnc3[nH]ccc23)cc1 [GSK993273]	13	18	19	6	18	0	5	15	0	0
Cl.Nc1n[nH]c2cc(-c3ccccn3)ccc12 [GSK2189892]	0	0	4	0	4	0	18	9	0	0
CC(=O)Nc1nc2cnc(Nc3cc(NC(=O)c4cccc(CC(C)(C)C#N)c4)ccc3C)nc2s1	4	72	11	55	13	37	61	42	9	0
Cl.Cl.NC[C@H](CC1CCCCC1)NC(=O)c1ccc(-c2ccnc3[nH]ccc23)s1 [GSK1581428]	14	36	6	0	15	14	12	22	0	0
Cn1ccc2ncnc(Oc3ccc(NC(=O)Nc4cccc(C(F)(F)F)c4)c(Cl)c3)c21	82	99.5	70	92.9	66	64	90	29	5	12
CN1CCN(CCCNc2nccc(-c3c(-c4ccc(F)cc4)nn4cc(C(N)=O)ccc34)n2)CC1 [GW622475]	8	26	35	26	0	20	44	24	0	63
O=C(NCC1CC1)c1ccc(-c2cc(C(=O)NC3CC3)ccc2F)cc1 [GW810445]	0	3	4	0	0	0	0	11	0	33
Cc1n[nH]c2cc(Nc3ccnc(Nc4cccc(CN5CCOCC5)c4)n3)ccc12 [GW682569]	0	9	19	13	12	11	87	27	12	43
CS(=O)c1ccc(-c2coc3ccc(-c4n[nH]c(=O)o4)cc23)cc1 (stereo not drawn)	0	0	0	12	0	0	25	0	13	5
CN(c1cccc(CNc2nc(Nc3ccc4c(c3)CC(=O)N4)ncc2C(F)(F)F)c1)S(C)(=O)=O	33	0	20	14	1	5	56	26	0	6
Cc1ccn2nc(-c3ccc(F)cc3)c(-c3ccncc3)c2c1.Cl [GW457859]	0	0	0	0	2	3	8	64	24	32
O=C1NCCc2[nH]c(-c3ccncc3)cc21	0	0	0	12	44	17	8	0	21	0
NC(=O)Nc1sc(-c2ccc(F)cc2)cc1C(N)=O [GW789449]	0	0	24	0	14	20	64	15	54	3

SMILES	%Inh (EPHA7) [%]	%Inh (EPHA8) [%]	%Inh (EPHB1) [%]	%Inh (EPHB2) [%]	%Inh (EPHB3) [%]	%Inh (EPHB4) [%]	%Inh (EPHB6) [%]	%Inh (ERBB2) [%]	%Inh (ERBB3) [%]	%Inh (ERBB4) [%]
Cc1ccc(C(=O)Nc2ccc(Oc3ccc4nc(NC(=O)C5CC5)cn4c3)c(F)c2)c(=O)n1-c1ccccc1	74	99.8	83	94.8	11	75	99.1	30	43	3
OCCn1cc(-c2cnc3nnn(Cc4ccc5ncccc5c4)c3n2)cn1	0	0	0	0	0	0	17	5	0	0
COc1ccc(Nc2nccc(N3CCC(NC(=O)c4cccc(C#N)c4)C3)n2)cc1 (stereo not drawn) [GSK1379730]	3	18	0	0	3	0	0	0	0	0
O=c1[nH]cc(-c2ccc(O)cc2)c2sc(-c3ccncc3)cc12 [GSK1033723]	0	2	0	26	15	13	0	28	0	2
CCCC(=O)Nc1n[nH]c2ncccc12 [SB-601436]	0	0	0	0	12	16	0	0	0	0
COc1cccc(C2=C(Nc3cccc(Cl)c3)C(=O)NC2=O)c1 [SB-341556]	7	20	0	0	17	4	29	0	0	0
CCOC(=O)N1CCC(n2cnc(-c3ccc(F)cc3)c2-c2ccnc(N)n2)CC1 [SB-219952]	1	0	0	7	11	4	30	5	21	21
C[C@@H]1CCN(C(=O)N2CCCC2)C[C@@H]1N(C)c1ncnc2[nH]ccc12	0	0	0	5	26	0	34	10	0	7
O=C(NOCC1CC1)c1cc(Br)c(F)c(F)c1Nc1ccc(I)cc1Cl	0	0	5	5	0	0	0	44	0	0
COC(=O)c1cccc(NC(=O)NC2CCN(c3ccnc(NCc4ccc(F)cc4)n3)CC2)c1 [GSK1379860]	18	19	14	0	11	4	0	21	8	6
Cn1ccc2ncnc(Oc3ccc(NC(=O)Nc4cnn(C(C)(C)C)c4)c(Cl)c3)c21	27	41	15	50	29	15	48	31	9	12
Cc1cccc2c(-c3ccncc3)c(-c3ccc(F)cc3)nn12.Cl [GW461487]	9	16	5	94.5	7	0	26	1	0	16
C[C@@H](Oc1cc(-n2cnc3cc(-c4cnn(C)c4)ccc32)sc1C(N)=O)c1ccccc1Cl [GSK580432]	4	34	29	0	16	19	93.7	0	0	0
Cn1ccc2ncnc(Oc3ccc(NC(=O)Nc4cc(C(C)(C)C)on4)c(Cl)c3)c21	90	98.9	65	78	40	35	64	81	5	0
O=C(Nc1n[nH]c2cc(-c3ccco3)ccc12)C1CC1 [SB-737447]	0	0	0	0	6	0	34	0	0	0
Cn1ccc2ncnc(Oc3ccc(NC(=O)Nc4ccnc(C(F)(F)F)c4)c(Cl)c3)c21	6	14	5	28	25	20	36	20	0	0
C[C@@H]1CNc2c(sc3ccc4nc(-c5ccc(O)cc5)ccc4c23)C(=O)N1	0	0	5	12	0	0	9	26	0	6
CCNCC(Cc1ccccc1)NC(=O)c1cc(Br)c(-c2ccnc3[nH]ccc23)s1.Cl.Cl (stereo not drawn) [GSK1383280]	9	26	7	0	17	0	0	3	0	22
COc1cc2ncn(-c3cc(OCC4CCCCC4)c(C(N)=O)s3)c2cc1OC [GSK204559]	17	29	10	0	21	8	64	0	0	0
CCN1CCN(CCCC(=O)Nc2n[nH]c3nc(-c4ccc(O)cc4)c(Br)cc23)CC1 [SB-731579]	0	0	0	6	0	0	0	24	66	0
Cn1cc(-c2cccc3c(N)c(C(N)=O)nnc23)cn1	6	13	4	12	11	5	16	14	27	0
Cc1cccc(-c2nc(Nc3ccncc3)c3sccc3n2)n1 [GW869641]	6	2	15	6	16	0	30	29	29	13
